From PubChem BioAssay (NCI)
This is part of a sample that, as a whole, favours compounds with a hit. Of some 83,000 tested, about 20% had one in any assay.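 Values shown are percent growth following 48 h exposure of cells in 96-well plates to a single concentration of compound; below 10 was considered active.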 The source made the active and inactive calls.

How the values were obtained:
Assay in all cases: NCI-60 one-dose screen, 48 h (100 = growth as untreated, 0 = no growth, -100 = all killed)
Conditions in all cases: 10 µM unless noted
HCT-15 colon = system: HCT-15 colon
HT29 colon = system: HT29 colon
SNB-75 CNS = system: SNB-75 CNS
SNB-19 CNS = system: SNB-19 CNS
U251 CNS = system: U251 CNS
PC-3 prostate = system: PC-3 prostate
SK-MEL-5 melanoma = system: SK-MEL-5 melanoma
UACC-62 melanoma = system: UACC-62 melanoma
LOX IMVI melanoma = system: LOX IMVI melanoma
SK-MEL-28 melanoma = system: SK-MEL-28 melanoma
SK-MEL-2 melanoma = system: SK-MEL-2 melanoma
EKVX NSCLC = system: EKVX NSCLC
SN12C renal = system: SN12C renal
UO-31 renal = system: UO-31 renal
TK-10 renal = system: TK-10 renal
ACHN renal = system: ACHN renal
CAKI-1 renal = system: CAKI-1 renal
A498 renal = system: A498 renal
CCRF-CEM leukemia = system: CCRF-CEM leukemia
MOLT-4 leukemia = system: MOLT-4 leukemia

Measured: growth

COc1ccc(/C=N/NC(=O)Cn2c(-c3ccc(S(C)(=O)=O)cc3)nc3ccccc32)cc1
inactive: HCT-15 colon 98.8% | HT29 colon 103% | SNB-75 CNS 101% | SNB-19 CNS 100% | U251 CNS 106% | PC-3 prostate 93.2% | SK-MEL-5 melanoma 96.7% | UACC-62 melanoma 90.8% | LOX IMVI melanoma 114% | SK-MEL-28 melanoma 102% | SK-MEL-2 melanoma 107% | EKVX NSCLC 97% | SN12C renal 99.9% | UO-31 renal 75.9% | TK-10 renal 109% | ACHN renal 105% | CAKI-1 renal 93% | A498 renal 95% | CCRF-CEM leukemia 106% | MOLT-4 leukemia 141%

O=C(Nc1cc(Cl)cc(Cl)c1)Oc1c(Cl)c(Cl)c(Cl)c(Cl)c1Cl
inactive: HCT-15 colon 77.8% | HT29 colon 73.2% | SNB-75 CNS 71.3% | SNB-19 CNS 66.1% | U251 CNS 62.9% | PC-3 prostate 42.2% | SK-MEL-5 melanoma 41.5% | UACC-62 melanoma 65.7% | LOX IMVI melanoma 72.5% | SK-MEL-28 melanoma 84.8% | SK-MEL-2 melanoma 64% | EKVX NSCLC 64.2% | SN12C renal 71.2% | UO-31 renal 58.4% | TK-10 renal 113% | ACHN renal 65.8% | CAKI-1 renal 68.1% | A498 renal 19.6% | CCRF-CEM leukemia 47.7% | MOLT-4 leukemia 63.5%

COc1ccc(C(=O)Nc2ncc(Cc3ccc(Cl)cc3)s2)cc1
active: HCT-15 colon 8.72% | HT29 colon 6.03% | SK-MEL-5 melanoma -1.16% | A498 renal -18.5%
inactive: SNB-75 CNS 20% | SNB-19 CNS 23.9% | U251 CNS 25.2% | PC-3 prostate 22.7% | UACC-62 melanoma 33.5% | LOX IMVI melanoma 19.8% | SK-MEL-28 melanoma 52.3% | SK-MEL-2 melanoma 23.9% | EKVX NSCLC 36.5% | SN12C renal 24.8% | UO-31 renal 37.4% | TK-10 renal 58.9% | ACHN renal 25.6% | CAKI-1 renal 18.4% | CCRF-CEM leukemia 14.5% | MOLT-4 leukemia 12.3%

COC(=O)[C@@]12CC=C(C)[C@]3(C[C@H](c4ccoc4)OC3=O)[C@H]1C=C[C@@H](O)[C@@]2(O)C(=O)OC
inactive: HCT-15 colon 108% | HT29 colon 84.7% | SNB-75 CNS 88.9% | SNB-19 CNS 105% | U251 CNS 97.9% | PC-3 prostate 95.6% | SK-MEL-5 melanoma 107% | UACC-62 melanoma 92.8% | LOX IMVI melanoma 97.5% | SK-MEL-28 melanoma 105% | SK-MEL-2 melanoma 84.6% | EKVX NSCLC 94.7% | SN12C renal 104% | UO-31 renal 82.7% | TK-10 renal 80.3% | ACHN renal 105% | CAKI-1 renal 85.1% | A498 renal 109% | CCRF-CEM leukemia 111% | MOLT-4 leukemia 106%

Cc1c(O)cc(-c2cnc(N/N=C/c3ccccc3)s2)c(O)c1C
inactive: HCT-15 colon 79.1% | HT29 colon 104% | SNB-75 CNS 98% | SNB-19 CNS 105% | U251 CNS 97.9% | PC-3 prostate 69.7% | SK-MEL-5 melanoma 85.8% | UACC-62 melanoma 81.9% | LOX IMVI melanoma 79.9% | SK-MEL-28 melanoma 92.2% | SK-MEL-2 melanoma 104% | EKVX NSCLC 87.2% | SN12C renal 95.6% | UO-31 renal 79.9% | TK-10 renal 129% | ACHN renal 99.4% | CAKI-1 renal 91.7%
active: A498 renal -20.4% | CCRF-CEM leukemia 8.48% | MOLT-4 leukemia 9.73%

C=C[C@@]1(C)CC(=O)[C@@H](C(C)(C)c2cn(C)c3ccc(Br)cc23)C[C@@H]1O[Si](C)(C)C(C)(C)C
inactive: HCT-15 colon 102% | HT29 colon 103% | SNB-75 CNS 102% | SNB-19 CNS 98.9% | U251 CNS 97.4% | PC-3 prostate 84.1% | SK-MEL-5 melanoma 104% | UACC-62 melanoma 93.7% | LOX IMVI melanoma 90.4% | SK-MEL-28 melanoma 100% | SK-MEL-2 melanoma 97.8% | EKVX NSCLC 99.3% | SN12C renal 97.6% | UO-31 renal 94% | TK-10 renal 98.1% | ACHN renal 111% | CAKI-1 renal 90.2% | A498 renal 106% | CCRF-CEM leukemia 89.5% | MOLT-4 leukemia 94.7%

COc1ccc2cc(C(=O)N3CCC([C@@H](C)C(=O)NCc4ccc5c(c4)OCO5)CC3)[nH]c2c1
inactive: HCT-15 colon 83% [50 µM] | HT29 colon 89.6% [50 µM] | SNB-19 CNS 25.8% [50 µM] | U251 CNS 23.6% [50 µM] | PC-3 prostate 56.5% [50 µM] | SK-MEL-5 melanoma 63.6% [50 µM] | UACC-62 melanoma 43.7% [50 µM] | LOX IMVI melanoma 54.7% [50 µM] | SK-MEL-28 melanoma 77.8% [50 µM] | SK-MEL-2 melanoma 63.6% [50 µM] | EKVX NSCLC 73.4% [50 µM] | SN12C renal 53.2% [50 µM] | UO-31 renal 41.5% [50 µM] | TK-10 renal 27.1% [50 µM] | ACHN renal 29.4% [50 µM] | CAKI-1 renal 60.3% [50 µM] | A498 renal 80.4% [50 µM] | CCRF-CEM leukemia 85.8% [50 µM] | MOLT-4 leukemia 78.2% [50 µM]
active: SNB-75 CNS -37.6% [50 µM]
